# Assay results: the supplement of paper PMC5919970
# Counter-ions that a name gives are not always drawn. Whole data set: some 2,000 compounds, median “fractional viability relative to vehicle” near 0.92, cut for the lowest 2% near 0.11. What follows is part of a selection rich in the lowest values, with near analogues and random picks from the rest.
# System: TYKNU
# Experiment: fractional viability relative to vehicle; TYKNU is a high-grade serous ovarian cancer line; higher = less growth inhibition
# Conditions: 72 h, genotype: OPA1 knockout (sgOPA1 #2)
# Method in brief: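 TYKNU control cells or lentiCRISPRv2 knockout derivatives were plated at 500 cells per well in duplicate into drug-stamped 384-well plates holding a ~2100-compound library at 2 or 10 μM. Culture was in RPMI 1640 with 10% FBS at 37 °C in 5% CO2, with 72 h of drug treatment. Viability was measured by Cell Titer Glo luminescence, and the averaged duplicate treatment wells were normalised to duplicate control wells at the same plate position.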
Compound,fractional viability (2uM),fractional viability (10uM)
O=C1NCCCc2c1oc1ccc(O)cc21,1.1,1.15
O=C(O)C(S)=Cc1c[nH]c2ccc(F)cc12,0.79,0.825
CC(C)C[C@H](NC(=O)CNC(=O)c1cc(Cl)ccc1Cl)B1OC(=O)C(CC(=O)O)(CC(=O)O)O1,0.335,0.299
COc1cc(N2CCC(N)CC2)ccc1Nc1ncc(Cl)c(-c2c[nH]c3ccccc23)n1,0.672,0.177
Oc1ccc(-c2nc(-c3ccc(F)cc3)c(-c3ccncc3)[nH]2)cc1,1.48,1.09
CCc1ccc(OCc2ccccc2C(=O)Nc2ccc3nc(C)cc(N)c3c2)cc1,0.16,0.0251
Nc1nc(Nc2ccc3c(c2)CCC(N2CCCC2)CC3)nn1-c1cc2c(nn1)-c1ccccc1CCC2 (centres undefined),0.566,0.0864
CC(=O)Nc1ccc(C(=O)Nc2ccccc2N)cc1 [CI994 (Tacedinaline)],0.755,0.434
NC(=O)c1cccc2[nH]c(-c3ccc(C4CCCN4)cc3F)nc12 (centres undefined),0.735,0.788
CCCCc1oc2ccc(NS(C)(=O)=O)cc2c1C(=O)c1ccc(OCCCN(CCCC)CCCC)cc1 [Dronedarone HCl],0.835,0.106
CN1CCN(c2ccc(C(=O)Nc3n[nH]c4ccc(Cc5cc(F)cc(F)c5)cc34)c(NC3CCOCC3)c2)CC1 [Entrectinib (RXDX-101)],0.712,0.113
O=[N+]([O-])c1cn2c(n1)OC[C@@H](OCc1ccc(OC(F)(F)F)cc1)C2,1.15,1.66
CC1(C)CC(=O)c2c(C(F)(F)F)nn(-c3ccc(C(N)=O)c(N[C@H]4CC[C@H](O)CC4)c3)c2C1,0.668,0.574
Cn1sc(=O)n(Cc2ccccc2)c1=O,0.609,0.104
COc1cc(Nc2c(C#N)cnc3cc(OCCCN4CCN(C)CC4)c(OC)cc23)c(Cl)cc1Cl [Bosutinib (SKI-606)],0.995,0.284
O=C1O[C@H]([C@@H](O)CO)C([O-])=C1O.[Na+] [Sodium ascorbate],1.02,0.95
Cc1cc(Nc2ccc(NC(=O)c3ccc(Nc4ccnc5ccccc45)cc3)cc2)nc(N)n1,0.043,0.0318
CCOC(=O)N[C@@H]1CC[C@@H]2[C@@H](C1)C[C@H]1C(=O)O[C@H](C)[C@H]1[C@H]2/C=C/c1ccc(-c2cccc(F)c2)cn1 [Vorapaxar],0.913,1.06
CN(CC(=O)N(Cc1ccc(C2CCCCC2)cc1)c1ccc(C(=O)O)cc1)S(=O)(=O)c1c(F)c(F)c(F)c(F)c1F,0.662,0.0586
C=CC(=O)N1C/C(=C\c2ccc([N+](=O)[O-])cc2)C(=O)/C(=C/c2ccc([N+](=O)[O-])cc2)C1,0.0989,0.111
OCCOc1ccc(/C(=C(/CCCl)c2ccccc2)c2ccccc2)cc1 [Ospemifene],0.854,0.735
N[C@H]1CC[C@H](N[C@@H]2C[C@H]2c2ccccc2)CC1,0.794,0.89
NC(=O)c1cnc2[nH]ccc2c1N[C@@H]1[C@@H]2CC3C[C@H]1C[C@@](O)(C3)C2,0.989,1
C[C@H](Nc1ncnc2nc[nH]c12)c1cc2cccc(Cl)c2c(=O)n1-c1ccccc1,0.926,1.05

Compound,fractional viability (2uM),fractional viability (10uM)
COc1ccc(-c2nc(N3CCOCC3)c3sc(CN(C)c4ncc(C(=O)NO)cn4)cc3n2)cn1,0.118,0.115
Cc1ccc(C(=O)Nc2ccc(CN3CCN(C)CC3)c(C(F)(F)F)c2)cc1C#Cc1cnc2[nH]ncc2c1,0.589,0.115
CN(C)C(=O)c1ccc(S(=O)(=O)c2ccc(NC(=O)[C@@](C)(O)C(F)(F)F)c(Cl)c2)cc1,0.83,0.753
O=C(O)c1cc(=O)c2ccccc2o1 [Chromocarb],0.872,0.816
CC(C)Nc1cc(-c2c[nH]c(C(=O)N[C@H](CO)c3cccc(Cl)c3)c2)c(Cl)cn1,0.453,0.36
CC1(C)CCC2=C(O1)c1ccccc1C(=O)C2=O [Beta-Lapachone],0.202,0.0483
CC(=O)N1c2ccc(-c3ccc(C(=O)O)cc3)cc2[C@H](Nc2ccc(Cl)cc2)C[C@@H]1C,0.529,0.337
CNCc1ccc(-c2cc(-c3nc(-c4ccc(S(=O)(=O)C(C)C)cc4)cnc3N)on2)cc1,0.792,0.849
COc1cc2c(cc1OC)CN(CCc1ccc(NC(=O)c3cc(OC)c(OC)cc3NC(=O)c3cnc4ccccc4c3)cc1)CC2 [Tariquidar],0.891,0.459
CN1CCC(COc2cnc(-c3cccc(Cn4nc(-c5cccc(C#N)c5)ccc4=O)c3)nc2)CC1,0.78,0.216
CCOC(=O)c1[nH]c2cc(Cl)ccc2c1C(C(=O)NC(C)(C)C)N(C=O)Cc1ccc(Cl)cc1 (centres undefined),0.864,0.464
O=C(O)CCCCC(CCSCc1ccccc1)SCc1ccccc1 (centres undefined),1.23,0.919
COc1cc2nc(N3CCN(C(=O)C4COc5ccccc5O4)CC3)nc(N)c2cc1OC (centres undefined) [Doxazosin Mesylate],1.1,1.22
Cc1c(CN2CCN(C(=O)[C@H](C)O)CC2)sc2c(N3CCOCC3)nc(-c3cnc(N)nc3)nc12,0.392,0.376
CCCCCOc1ccc(-c2ccc(-c3ccc(C(=O)N[C@H]4C[C@@H](O)[C@@H](O)NC(=O)[C@@H]5[C@@H](O)[C@@H](C)CN5C(=O)[C@H]([C@@H](C)O)NC(=O)[C@H]([C@H](O)[C@@H](O)c5ccc(O)cc5)NC(=O)[C@@H]5C[C@@H](O)CN5C(=O)[C@H]([C@@H](C)O)NC4=O)cc3)cc2)cc1,1.02,0.857
CC1=CC(=O)c2ccccc2C1=O [Menadione],0.94,0.75
C[C@H](NC(=O)[C@@H](O)c1cc(F)cc(F)c1)C(=O)N[C@@H]1C(=O)N(C)c2ccccc2-c2ccccc21,1.2,1.02
C=CC(=O)Nc1cc(Nc2nccc(-c3c[nH]c4ccccc34)n2)c(OC)cc1N(C)CCN(C)C,0.542,0.0815
CCCc1cc2c(N3CCN(C4=NCC(C)(C)S4)CC3)ncnc2s1 [MI-2 (Menin-MLL Inhibitor)],0.828,0.711
COc1cc2c(Oc3ccc4[nH]c(C)cc4c3F)ncnc2cc1OCCCN1CCCC1 [Cediranib (AZD2171)],1.1,0.181
CCN1CCN(Cc2ccc(Nc3ncc(F)c(-c4cc(F)c5nc(C)n(C(C)C)c5c4)n3)nc2)CC1,0.602,0.0904
Cc1ccc(-c2c(-c3nn(C)c4ncnc(N5CC[C@H](N6CCCCC6)C5)c34)cnn2C)cc1,0.983,1.09
N#C/C(=C\c1ccc(O)c(O)c1)C(=O)NCc1ccccc1 [AG-490 (Tyrphostin B42)],1.03,1.08
